Consider 39 compounds from PubChem BioAssay (NCI).

Values joined by “and” are separate entries in the source; they are usually repeats but may differ in a detail not shown here. Identical values can stand only once. Compounds without any hit were thinned out: in the full panel of roughly 83,000, 20% have a hit.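 Cell lines were cultured in 96-well plates, exposed to a single compound concentration, and assessed for percent growth 48 hours later.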 Active and inactive are the calls of the source.

The first assay has as its system OVCAR-5 ovarian. Put plainly: NCI-60 one-dose screen, 48 h (100 = growth as untreated, 0 = no growth, -100 = all killed). Particulars: 4.75 µM. The protocol:
Growth inhibition of the OVCAR-5 human tumor cell line is measured as a screen for anti-cancer activity. Cells are grown in 96 well plates and exposed to the test compound for 48 hours. Compounds are tested at a single concentration, which is 10^-5 M for most compounds. The reported endpoint is percent growth (GI% or GIPRCNT), where numbers from 0 - 100% represent growth inhibition, and numbers from -100% - 0 represent cell death. For example, a value of 40 represents 60% growth inhibition. A value of 0 means no net growth occurred over the course of the experiment. A value of -40 indicates 40% of cells at the beginning of the experiment died by the end of the experiment. A value of -100 means all cells are dead at the end of the experiment.
NCI-60 Human Tumor Cell Lines Screen was performed using the standard one-dose NCI protocol, which is described in more detail at https://dtp.cancer.gov/discovery_development/nci-60/default.htm.
Compounds with GIPRCNT values below 10 were considered active. Activity score was based on GIPRCNT using the following formula: […]
Score is 0 for GIPRCNT values of 100 or above, 50 for GIPRCNT values of 0, and 100 for GIPRCNT values of -100.
For the compound `CC(=O)OCC1OC([S-])C(OC(C)=O)C(OC(C)=O)C1OC(C)=O.[Au+].c1ccc(CN2[CH-]N(Cc3ccccc3)C(c3ccccc3)=C2c2ccccc2)cc1`, the growth is 24.2% (inactive).

Still in this assay, the particulars now being: 10 µM.
As to `CC(=O)OCC1OC([S-])C(OC(C)=O)C(OC(C)=O)C1OC(C)=O.[Au+].c1ccc(CN2[CH-]N(Cc3ccccc3)C(c3ccccc3)=C2c2ccccc2)cc1`, the growth is 72.2% (inactive).

Still in this assay, the particulars now being: 10 µM unless noted.
For the compound `CCC(Br)(CC)C(=O)NC(N)=O`, the growth is 101% (inactive).
As for `CCCN1C(=O)NC(=O)C(CC)(N2C(=O)c3c(F)c(F)c(F)c(F)c3C2=O)C1=O` (stereo not given), the growth was -88.1% (active).
Regarding `CC(=O)C(N)Cc1ccccc1` (stereo not given), the growth is 105% (inactive).
For `Oc1cc(Cl)ccc1Oc1ccc(Cl)cc1Cl`, the growth was 86.2% (inactive).
Take `C[C@H](O)CCC(=O)c1ccoc1`: the growth was 106% (inactive).
Regarding `CCCC[C@H]1C(=O)O[C@H](C)[C@H](NC(=O)c2cccc(NC=O)c2O)C(=O)O[C@@H](C)[C@@H]1OC(=O)CC(C)C`, the growth is -27.7% (active).
The same measure, in the same setting: the same measure for `CN(C)[C@@H]1C(=O)C(C(N)=O)=C(O)[C@@]2(O)C(=O)C3=C(O)c4c(O)ccc(Cl)c4[C@@](C)(O)[C@H]3C[C@@H]12`: 92.1% (inactive) and 94.8% (inactive); for `CN(C)c1ccc(N)cc1`: 112% (inactive) and 89.5% (inactive); for `COC[C@H]1OC(=O)c2coc3c2[C@@]1(C)C1=C(C3=O)[C@@H]2CCC(=O)[C@@]2(C)C[C@H]1OC(C)=O`: -41.3% (active).
On to `C(=NC1CCCCC1)=NC1CCCCC1`, for which the growth is 89.7% (inactive) and 90.7% (inactive).
Consider `O=CC1(c2ccccc2)CCN(Cc2ccccc2)CC1`, for which the growth was 107% (inactive).
For `COc1cc(C2C3=C(CCCC3=O)N(CCO)c3cc4c(cc32)CCC4)cc(OC)c1OC` (stereo not given), the growth was 96.1% (inactive).
`C[C@]12CCc3sc(Nc4ccc(F)cc4)nc3C1=CC[C@@H]1[C@@H]2CC[C@]2(C)C(=O)CC[C@@H]12`: the growth was 100% (inactive).
In the case of `O=NN(c1ccccc1)c1ccccc1`, the growth was 107% (inactive).
With `CNC(=O)CCl`, the growth is 107% (inactive).
Consider `Clc1ccc(COC(Cn2ccnc2)c2ccc(Cl)cc2Cl)c(Cl)c1` (stereo not given), for which the growth is 64.5% (inactive) and -11.4% (active).
The same measure, in the same setting: the same measure for `C/C=C(/C)C(=O)O[C@H]1CC[C@@]2(C)[C@@H]3CC[C@H]4[C@]5(O)C[C@H](O)[C@@]6(O)[C@@H](CN7C[C@@H](C)CC[C@H]7[C@@]6(C)O)[C@]5(O)C[C@@]42O[C@@]13O`: 103% (inactive).
In the case of `N#CCCc1ccccc1`, the growth is 98% (inactive).
Same read-out and setting: the same measure for `c1ccc2c(c1)O[As](O[As]1Oc3ccccc3O1)O2`: 40.6% (inactive).
For `Cn1cc(-c2csc(-c3cn(CCCCN4CCOCC4)c4ccc(F)cc34)n2)c2cccnc21`, the growth was 79.5% (inactive).
For `Oc1ccccc1C=NCCN=Cc1ccccc1O.[Fe]`, the growth is 118% (inactive).
With `Nc1ccc(S(=O)(=O)F)cc1`, the growth is 102% (inactive).
Still for that read-out and setting: the same measure for `COc1ccc(N)cc1N`: 98.5% (inactive); for `O=[N+]([O-])c1cc(Cl)c(Cl)c([N+](=O)[O-])c1Cl`: 107% (inactive); for `CC(=O)c1cccc(S(=O)(=O)F)c1`: 90.5% (inactive).
As for `O=C(O)C(O)c1ccc(Cl)cc1` (stereo not given), the growth is 110% (inactive).
Turning to `Cc1ccc(NC2=N[C@]34CC(=O)CC[C@]3(C)[C@H]3CC[C@]5(C)C(=O)CC[C@H]5[C@@H]3C[C@@H]4S2)c(C)c1`, the growth is 59.1% (inactive).
With `CC[C@H](C)[C@H](NC(=O)[C@H]1CCCCN1C)C(=O)N(C)[C@H](C[C@@H](OC(C)=O)c1nc(C(=O)NC23C4C5C2C2C3C4C52C(=O)OC)cs1)C(C)C` (stereo not given in full), the growth was 55.7% (inactive).
On the same count and under the same terms, the same measure for `N#CCN(CC#N)[N+](=O)[O-]`: 103% (inactive); for `CC[C@H](C)[C@H](NC(=O)c1ncccn1)C(=O)N(C)[C@H](C[C@@H](OC(C)=O)c1nc(C(=O)N[C@@H](Cc2ccccc2)C[C@H](C)C(=O)OC)cs1)C(C)C`: 74.3% (inactive); for `C=C1C(=O)OC2CC3(C)OC3C3OC3C3=CC(OC3=O)C12` (stereo not given): 106% (inactive) and 104% (inactive).
On to `Cc1cc2c(cc1-c1ccnc(/C=C/C(=O)O)c1)C(C)(C)CCC2(C)C`, for which the growth is 100% (inactive).
For the compound `O=S(=O)(c1ccc(O)cc1)c1ccccc1O`, the growth was 98.9% (inactive).
For `N#CCc1ccc(CC#N)cc1`, the growth was 104% (inactive).
In the case of `ClC1OC(Cl)(Cl)C(Cl)(Cl)OC1(Cl)Cl` (stereo not given), the growth was 93.4% (inactive).
On the same count and under the same terms, the same measure for `O=NN1CCCCC1`: 104% (inactive).
In the case of `O=S(OO)c1cc(Cl)c(O)c(Cl)c1` (stereo not given), the growth is 107% (inactive).
With `CC1(C)S[C@H]2CC[C@H]3OC(=O)[C@@H]1N23`, the growth was 91.1% (inactive).
